From PubChem BioAssay AID504834 (National Center for Advancing Translational Sciences (NCATS), 2011) come the findings set out here.

Hit rate of the full screen: of about 320,000 compounds, about 22,000 (6.9%) were called active. Where a call stands in place of a potency, no number is given. Not shown: some 27% with an inconclusive outcome. This is one part of a sample in which actives are shown more often than they occur. Values without a mark were called inactive. The call rests on the fitted dose curve; in most records, active means well fitted inhibition curve with a large enough effect; inconclusive means small, poorly fitted or top-dose-only effect, or another doubt; inactive means no such curve, though single readings can be large or run the other way.
Potency means the concentration at half of the fitted maximal effect.

The test in a line: Primary qHTS for delayed death inhibitors of the malarial parasite plastid, 96 hour incubation. As to conditions: P. falciparum luciferase reporter growth; series mostly up to 28.7 µM. A digest of the protocol:
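P. falciparum expressing integrated firefly luciferase grown in erythrocytes (2% hematocrit, 0.05% parasitemia final) with compounds for 96 hours at 37 C, 5% CO2. Growth inhibition read as loss of luminescence after adding luciferase detection reagent.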
For orientation: Quantitative high-throughput screening tests each substance at several concentrations.
On to `COc1ccc2nc(N3CCCC(O)C3)c(C#N)cc2c1` (stereo not drawn), for which the Potency result was “inactive”.

As for `CN(CCO)c1ccc(/C=N/Nc2nncc3ccccc23)cc1`, the Potency entry was “inactive”.

Regarding `O=S(=O)(c1cccc(-c2cn3ccccc3n2)c1)N1CCCC1`, the Potency entry is “inactive”.

For the compound `CCCCOP(=O)(c1ccc(N(C)C)cc1)C(O)c1cc(OC)ccc1OC` (stereo not drawn), the Potency result was “inactive”.

With `O=C(CN1C(=O)COc2ccccc21)Nc1ccc(F)cc1`, the Potency is 1.47 µM (active).

With `CCCc1cc(=O)oc2c(C)c(OC(C)C(=O)NCC(O)c3ccccc3)ccc12` (stereo not drawn), the Potency result is “inactive”.

For `C[C@@H](Nc1nc(-c2ccccc2)nc2c1oc1ccccc12)C(=O)O`, the Potency entry is “inactive”.

With `CCCCc1nc(SCC(=O)Nc2nnc(C(C)C)s2)n[nH]1`, the Potency result is “inactive”.

For `Cc1cc(Cl)ccc1OCCCC(=O)Nc1cccc(-n2cnnn2)c1`, the Potency result was “inactive”.

`CC(C)[C@H](NC(=O)OCc1ccccc1)C(=O)OCc1ccccc1`: the Potency entry was “inactive”.

`Cc1ccc(S(=O)(=O)N2CC(C)N(S(C)(=O)=O)C2)cc1` (stereo not drawn): the Potency entry is “inactive”.

Regarding `Cc1nc(C)c2c(c1C(F)(F)F)-c1ccccc1C2(F)F`, the Potency was 11.7 µM (active).

For the compound `CCOc1ccc(S(=O)(=O)NCCCn2ccnc2)cc1NC(C)=O`, the Potency was 13.1 µM (active).

In the case of `COc1cc(C)c(C)cc1S(=O)(=O)N1CCCc2ccccc21`, the Potency entry is “inactive”.

On to `COc1ccccc1NC(=O)C1=C(C)Nc2ncnn2C1c1ccc(C)o1` (stereo not drawn), for which the Potency result is “inactive”.

In the case of `O=C(O)CN1CCN(C(c2ccccc2)c2ccccc2)CC1`, the Potency entry was “inactive”.

Consider `O=C(COC(=O)/C=C/c1cccs1)NC1CCCCC1`, for which the Potency entry was “inactive”.

`CCN(CC)C(=O)Oc1ccc(Br)cc1C(=O)Nc1ccc(F)c(Cl)c1`: the Potency was 11.7 µM (active).

For `CC1CCCN(S(=O)(=O)c2ccc(-c3ccc(=O)[nH]n3)o2)C1` (stereo not drawn), the Potency entry is “inactive”.

On to `CCCOc1ccc(CN(CCO)CCO)cc1C(=O)OC`, for which the Potency is 8.28 µM (active).

Regarding `COc1ccc(Cl)cc1S(=O)(=O)N1CCC(O)(c2ccc(Cl)cc2)CC1`, the Potency entry is “inactive”.

Turning to `COc1ccc(-n2nc3c(N4CCC(C(=O)NCc5ccccc5)CC4)nnc(C)c3c2C)cc1`, the Potency was 13.1 µM (active).

In the case of `O=C(CCNC(=O)c1ccc([N+](=O)[O-])cc1)NC1CCCCC1`, the Potency result was “inactive”.

Consider `O=C(Nc1nc2c(F)cc(F)cc2s1)C1COc2ccccc2O1` (stereo not drawn), for which the Potency entry was “inactive”.

For `CCOC(=O)c1sc(NC(=O)CSc2ncccn2)c(C#N)c1C`, the Potency result is “inactive”.

Turning to `Cc1ccc(OCC(=O)Nc2ccc(C(=O)O)cc2NC(=O)COc2ccc(C)c(C)c2)cc1C`, the Potency entry is “inactive”.

Consider `CC(=O)c1c(C)n(-c2ccc(N(C)C)cc2)c2ccc(OCC(N)=O)cc12`, for which the Potency was 9.28 µM (active).

`O=C(NC1CCCCC1)c1cc([N+](=O)[O-])ccc1N1CCOCC1`: the Potency entry is “inactive”.

`COc1ccc(NC(=O)CC2COc3ccccc3O2)c(OC)c1` (stereo not drawn): the Potency result is “inactive”.

Turning to `O=C(COc1ccc2c3c(c(=O)oc2c1)CCC3)NC1CCCCC1`, the Potency entry was “inactive”.

On to `NC(=O)c1ccsc1NC(=O)COC(=O)COc1ccc(C=O)cc1`, for which the Potency result is “inactive”.

For the compound `CC1CCCN(C(C(=O)Nc2ccc(C(C)C)cc2)c2ccc3c(c2)OCO3)C1` (stereo not drawn), the Potency result was “inactive”.

On to `O=C1c2ccccc2S(=O)(=O)N1Cc1c(F)cccc1Cl`, for which the Potency result was “inactive”.

As for `CCN1C(=O)/C(=c2\s/c(=C3\Sc4ccccc4N3C)c(=O)n2C)N(C)C1=S`, the Potency entry is “inactive”.

For the compound `CCOc1ccc(C(=O)N(Cc2ccc(N(C)C)cc2)C2CCS(=O)(=O)C2)cc1` (stereo not drawn), the activity change, negative = inhibition was 17.3% [at 5.75 µM].

As to `CC(=O)Nc1ccc(NC(=O)CSc2ncnc3c2cnn3Cc2ccccc2)cc1`, the Potency entry is “inactive”.

As to `Cc1nc(Cl)c2oc3ccccc3c2n1`, the Potency entry is “inactive”.

With `COc1ccc(NC(=O)CN2C(=O)COc3ccc(S(=O)(=O)N4CCOCC4)cc32)cc1`, the Potency entry was “inactive”.

`COc1ccc(NC(=O)c2cc([N+](=O)[O-])ccc2NC(=O)CNC2CCCCC2C)c(OC)c1` (stereo not drawn): the Potency entry was “inactive”.

On to `CN1CCN(Cc2nc3cc(NC(=O)COc4ccc([N+](=O)[O-])cc4)ccc3n2C)CC1`, for which the Potency result was “inactive”.

As for `COc1ccccc1NC(=O)C1=C(C)NC2=C(C(=O)CCC2)C1c1ccc(C)o1` (stereo not drawn), the Potency result is “inactive”.

With `CC(=O)c1cccc(NC(=O)C2COc3ccccc3O2)c1` (stereo not drawn), the Potency was 2.62 µM (active).

Turning to `COc1ccccc1C1C(C(N)=O)=C(C)Nc2nc(CCCO)nn21` (stereo not drawn), the Potency result is “inactive”.

Take `O=C(Cc1c[nH]c2ccccc12)OCCOC(=O)Cc1c[nH]c2ccccc12`: the Potency was 5.22 µM (active).

As for `Cc1cccc2c1N(CC(=O)OC(C)C)C(=O)C2=O`, the Potency result was “inactive”.

In the case of `CCC(=O)Nc1sc(C(=O)N2CCCCC2)c(C)c1C#N`, the Potency is 14.7 µM (active).

Take `CCCCn1c(N)c(N(CC)C(=O)c2ccc(N(C)S(=O)(=O)c3ccc(C)cc3)cc2)c(=O)[nH]c1=O`: the Potency entry was “inactive”.

For `CC(Sc1nnc(COc2ccccc2)n1-c1ccccc1)C(=O)O` (stereo not drawn), the Potency entry was “inactive”.

In the case of `CC1CCN(C(=O)Cn2cc(C(=O)c3ccco3)c3ccccc32)CC1`, the Potency is 10.4 µM (active).

Turning to `O=C(COc1ccccc1)Nc1ccc(C(=O)N2CCCC2)cc1`, the Potency entry is “inactive”.

With `CC(=O)N1CCN(C(=O)C2(NC(=O)Nc3ccc(C)cc3)CCCCC2)CC1`, the Potency result was “inactive”.

As for `COC(=O)C1[C@H]2SC(C)(C)C(C(=O)OC)N2C(=O)N1Cc1nc2ccccc2s1` (stereo partly drawn), the Potency result was “inactive”.

Regarding `CCOc1cc(C)c(S(=O)(=O)NCc2ccccn2)cc1C`, the Potency entry is “inactive”.

As for `CN(CCC1CCOCC1)Cc1cn[nH]c1-c1ccc(-c2ccccc2)cc1`, the Potency was 13.1 µM (active).

For `O=C(CSc1n[nH]c(-c2cccnc2)n1)Nc1ccc(Cl)cc1`, the Potency result is “inactive”.

For `CC(C)(C)OC(=O)NNc1c2ccccc2nc2ccccc12`, the Potency entry is “inactive”.

With `CCOC(=O)c1c(C)oc2ccc(OCC(=O)N(CC)CC)cc12`, the Potency result is “inactive”.

As to `O=C(O)CCC(=O)Nc1ccc(OCC2CCCO2)cc1` (stereo not drawn), the Potency result was “inactive”.

For the compound `CC(=O)Nc1ccc(C(=O)C(Cc2ccccc2)N(C)C)cc1` (stereo not drawn), the Potency entry was “inactive”.

Consider `Cc1cc(C)n2nc(C(=O)OCC(=O)N(CCC#N)c3ccc(F)cc3)nc2n1`, for which the Potency entry was “inactive”.

As for `C=CCn1c(COc2ccccc2F)nnc1SCC(=O)N1CC(=O)Nc2ccccc21`, the Potency is 8.28 µM (active).

For `OCC[C@H]1C[C@@H](O)[C@H](O)[C@]2(OCCCc3ccccc32)O1`, the Potency entry is “inactive”.

In the case of `CCCCN(C)CCC(=O)Nc1ccc(Cl)cc1`, the Potency result is “inactive”.

For the compound `CCOC(=O)C1(Cc2cccc(OC)c2)CCN(Cc2csc(C(C)=O)c2)CC1`, the Potency result was “inactive”.

For `O=C(CCNS(=O)(=O)c1cccs1)N1CCN(c2ccc(F)cc2)CC1`, the Potency entry is “inactive”.

Regarding `O=C1CN(C(=O)COC(=O)c2cnc(Cl)c(Cl)c2)c2ccccc2N1`, the Potency entry is “inactive”.

`N#Cc1ccc(Cn2cc(C(=O)c3ccco3)c3ccccc32)cc1`: the Potency result was “inactive”.

As for `CC(C)OC(=O)CN1C(=O)C(=O)c2ccccc21`, the Potency was 2.08 µM (active).
